# Assay results taken from PubChem BioAssay AID504339 (National Center for Advancing Translational Sciences (NCATS), 2011).
# Among all 390,000 compounds or so, about 17,000 (4.4%) were called active. About 8% were inconclusive and are not listed. Calls follow the shape of the dose curve; as a rule, active = well fitted inhibition curve with a large enough effect; inconclusive = small, poorly fitted or top-dose-only effect; inactive = no such curve, though single readings can be large or run the other way. Shown is part of a subset that was picked to be rich in actives. Entries that show only a call come without a potency.
# Target: Lysine-specific demethylase 4A (Homo sapiens) (UniProt O75164)
# Sequence (O75164 whole entry, looked up, the tested form may be a part): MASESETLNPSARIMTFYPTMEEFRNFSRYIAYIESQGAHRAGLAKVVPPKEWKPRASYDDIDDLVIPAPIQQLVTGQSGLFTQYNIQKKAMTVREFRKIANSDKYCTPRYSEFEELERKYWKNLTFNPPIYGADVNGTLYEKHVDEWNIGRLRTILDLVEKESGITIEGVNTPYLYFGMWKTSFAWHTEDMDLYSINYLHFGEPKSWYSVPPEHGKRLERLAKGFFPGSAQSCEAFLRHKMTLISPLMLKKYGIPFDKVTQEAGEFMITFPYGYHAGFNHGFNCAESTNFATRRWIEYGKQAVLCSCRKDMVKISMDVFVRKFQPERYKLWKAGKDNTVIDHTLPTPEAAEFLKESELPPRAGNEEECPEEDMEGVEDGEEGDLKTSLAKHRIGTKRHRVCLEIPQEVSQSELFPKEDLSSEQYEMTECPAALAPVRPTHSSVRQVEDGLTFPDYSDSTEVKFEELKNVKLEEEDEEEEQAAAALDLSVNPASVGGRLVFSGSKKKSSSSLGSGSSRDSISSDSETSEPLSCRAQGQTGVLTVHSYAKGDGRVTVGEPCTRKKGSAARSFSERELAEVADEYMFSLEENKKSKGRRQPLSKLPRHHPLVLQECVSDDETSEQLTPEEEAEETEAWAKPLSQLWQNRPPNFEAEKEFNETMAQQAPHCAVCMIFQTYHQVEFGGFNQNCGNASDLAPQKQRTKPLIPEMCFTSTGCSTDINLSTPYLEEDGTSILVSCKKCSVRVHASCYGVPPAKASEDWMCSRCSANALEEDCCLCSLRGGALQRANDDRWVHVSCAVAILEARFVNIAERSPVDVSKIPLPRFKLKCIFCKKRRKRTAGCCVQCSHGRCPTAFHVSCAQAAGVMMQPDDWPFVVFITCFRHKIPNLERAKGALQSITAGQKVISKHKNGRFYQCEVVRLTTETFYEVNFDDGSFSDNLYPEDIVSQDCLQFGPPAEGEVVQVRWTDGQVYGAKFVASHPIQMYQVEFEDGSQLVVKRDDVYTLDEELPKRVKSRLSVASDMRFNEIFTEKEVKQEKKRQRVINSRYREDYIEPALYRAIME
# Test: qHTS Assay for Inhibitors of JMJD2A-Tudor Domain; also: nearly all actives have a fitted effect of over 50% in size
# Details: AlphaScreen JMJD2A-Tudor / H3K4me3 peptide binding; series mostly up to 114 µM
# Potency is read from the fitted curve at half-maximal effect.
row,SMILES,Potency
1,Cc1nnc(OCC(=O)NCCC2=CCCCC2)c2ccccc12,inactive
2,O=C1C(Cl)=C(Oc2ccccc2)C(=O)c2ccccc21,1 µM (active)
3,COc1ccc(CCNC(=O)C(=O)NCC(c2ccco2)S(=O)(=O)c2cccs2)cc1OC (configuration not stated),inactive
4,CC1Cc2cc(S(=O)(=O)CCC(=O)NCc3ccc(Cl)cc3)ccc2N1C(=O)C1CC1 (configuration not stated),inactive
5,COc1ccc(N(CC(=O)NCC2CCCO2)C(=O)CCC(=O)Nc2nccs2)c(OC)c1 (configuration not stated),inactive
6,CCOc1ccc(OCC)c(NS(=O)(=O)c2ccc3[nH]c(=O)ccc3c2)c1,inactive
7,CCOC(=O)c1ccc(NC(=O)CSc2nc3c([nH]c4ccccc43)c(=O)n2C)cc1,inactive
8,COCC(C)N=CC1=C(O)CC(C)(C)CC1=O (configuration not stated),inactive
9,COc1cc(/C=C2\C(=N)N3N=C(CC(=O)N4CCOCC4)SC3=NC2=O)cc(OC)c1OC,inactive
10,CCN(C(=O)CSc1ncn[nH]1)c1cccc2ccccc12,3.16 µM (active)
11,Cc1ccccc1C(=O)NCc1nc(-c2ccc(Cl)cc2)no1,inactive
12,CC(=O)Oc1ccc(C(C)=O)c2c1OCCO2,inactive
13,CN1CCN(CCC(=O)N/N=C/C=C2\N(C)c3ccccc3C2(C)C)CC1,inactive
14,Cc1cc(C)cc(NC(=O)CCN2C(=O)c3ccccc3C2=O)c1,inactive
15,COc1ccccc1-n1ccnc1SCC(=O)NC(C)(C)C,inactive
16,O=C(CCc1nc(CN2CCN(S(=O)(=O)c3ccc(Cl)cc3)CC2)no1)N1CCCCC1,inactive
17,COc1cccc(C(=O)OCc2cc(=O)oc3c(C)c(C)ccc23)c1OC,79.4 µM (active)
18,COc1ccc(CCNS(=O)(=O)c2cc(-c3cc(C)no3)ccc2C)cc1OC,inactive
19,N#Cc1c(N2CCCCC2)nc(N)c2c(N)nc(SCC(=O)O)cc12,50.1 µM (active)
20,Cc1cc2oc(C(=O)N(Cc3ccc(Cl)cc3)Cc3ccco3)c(C)c2cc1Cl,inactive
21,COc1ccc(/C=C/c2nc(C#N)c(NCc3ccc(F)cc3)o2)cc1OC,inactive
22,CC(C)CNc1ncnc2c1nnn2C,inactive
23,COc1ccccc1C(=O)Nc1ccc(Nc2ccccc2)cc1,inactive
24,Cc1nnc(SCc2cc(=O)c3cc(F)ccc3[nH]2)n1C,inactive
25,Cc1cc(C)cc(C(=O)NC2C(=O)N3C(C(=O)O)=C(CSc4nnc(C)s4)CSC23)c1 (configuration not stated),79.4 µM (active)

row,SMILES,Potency
1,COc1ccc(CNC(=O)c2ccc3c(c2)nc2n3CCOC2)c(OC)c1,inactive
2,O=C(O)c1ccccc1N=N/C(=N/Nc1cc(S(=O)(=O)O)ccc1O)c1ccccc1,12.6 µM (active)
3,COc1ccc(C)cc1Nc1n[n+](-c2ccccc2)c(-c2cccc(Cl)c2Cl)s1,inactive
4,Cc1ccc(-n2nnnc2CNC(=O)c2ccccc2C)cc1C,inactive
5,Cc1cc(C)nc(N/N=C/c2c(CO)cnc(C)c2O)n1,89.1 µM (active)
6,Cc1ccc(C)c(NC(=O)C2CC(=O)N(C(C)C)C2)c1 (configuration not stated),inactive
7,Cc1ccc(S(=O)(=O)NC2CCCCCC2)cc1,inactive
8,Cc1cccc(C)c1NC(=O)CNC(=O)C1CCCC1,inactive
9,CCOC(=O)c1sc(NC(=O)CSc2nc(C)cc(C(F)(F)F)n2)c(C#N)c1C,50.1 µM (active)
10,COc1ccc(OCC(=O)Nc2nnc(-c3ccco3)s2)cc1,79.4 µM (active)
11,COc1cccc(C(=O)NC(=O)Nc2ccc(-c3cc(C(F)(F)F)nn3-c3ccccc3)cc2)c1,inactive
12,CN=C1S/C(=C\c2c(OC)cc(OC)cc2OC)C(=O)N1C,inactive
13,COc1cc(C(=O)N2CCN(C(=O)COc3cccc(C)c3)CC2)cc(OC)c1OC,inactive
14,CC(=O)Nc1cccc(OCC(=O)/C=C2\N(C)c3ccccc3C2(C)C)c1,inactive
15,CC(=O)c1cccc(NC(=O)CSc2nc3c(c(=O)[nH]2)CCC3)c1,inactive
16,CN(C)C(=O)CSc1n[nH]c(-c2ccco2)n1,inactive
17,CCn1c2ccccc2c2nnc(N3CCN(c4cc(C)ccc4C)CC3)nc21,inactive
18,COc1ccc(/C=C2\CCc3ccccc3C2=O)c(OC)c1OC,inactive
19,O=C(CC1Oc2ccc(Cl)cc2NC1=O)NCc1ccccc1 (configuration not stated),inactive
20,CC1CCN(CC(O)COc2ccc(C(=O)c3ccccc3)cc2)CC1 (configuration not stated),inactive
21,COc1ccc(C2Nc3ccccc3C(=O)N2Cc2ccc(CNC(=O)CO)cc2)cc1COc1ccc(NC(C)=O)cc1 (configuration not stated),79.4 µM (active)
22,CC1=C(C(=O)Nc2ccccc2Cl)C(c2cccs2)n2ncnc2N1 (configuration not stated),inactive
23,NC(=O)[C@H]1CC2(CC(c3cccc(NC(=O)[C@H]4CCC(=O)N4)c3)=NO2)CN1C(=O)c1ccccc1C(=O)c1ccccc1 (some centres not stated),89.1 µM (active)
24,Cc1ccc(-n2nc(CO)c(C(=O)NCCc3ccccc3)n2)cc1,inactive
25,Cc1ccc(CCNC(=O)C2CCN(c3nnc(-n4cccc4CNc4ccc(C)cc4)s3)CC2)cc1,inactive

row,SMILES,Potency
1,Cc1ccc2cccc(O)c2[n+]1[O-],10 µM (active)
2,CCc1cccc(NC(=O)c2cnc(N3CCOCC3)c3ccccc23)c1,inactive
3,COc1ccc(CCNC(=O)COC(=O)C2CC2C)cc1 (configuration not stated),inactive
4,O=C(CSc1nccn1Cc1ccc(Cl)cc1)NCc1ccccc1,inactive
5,Cc1nc([N+](=O)[O-])nn1C12CC3CC(CC(Br)(C3)C1)C2,56.2 µM (active)
6,COc1ccc(C)cc1NC(=O)CCc1c(C)nn(-c2ccc(N3CCOCC3)nn2)c1C,inactive
7,OC(c1ccccc1)C(CN1CCOCC1)c1ccccc1 (configuration not stated),inactive
8,CCCCc1nnc(NC(=O)CSc2nc(C)cc(=O)[nH]2)s1,inactive
9,O=C(NCc1ccc2c(c1)CCN2C(=O)c1ccccc1)Nc1cc(F)ccc1F,inactive
10,COc1ccc(CNC(=O)CCc2c(C)nn(-c3ccc(N4CCCC4)nn3)c2C)cc1,inactive
11,COc1ccc(-c2nc(Cn3c(=O)cc(C)c4c(C)nn(-c5ccccc5)c43)c(C)o2)cc1OC,inactive
12,Cn1nnnc1SCCNCc1ccc(Cl)c(Cl)c1,inactive
13,CCCCC(=O)NC(c1ccc(OC)c(OC)c1)c1ccc2cccnc2c1O (configuration not stated),56.2 µM (active)
14,O=C(CCCCCn1c(=O)[nH]c2ccccc2c1=O)NCCc1c[nH]c2ccccc12,inactive
15,O=C(NCCc1ccccc1)c1cnc2sc(N3CCCC3)nn2c1=O,inactive
16,COc1ccc(OC)c(CCNC(=O)c2nn(C)c3c2CS(=O)(=O)c2ccccc2-3)c1,inactive
17,Cc1cccc(NC(=O)CN(c2ccc(C(C)C)cc2)S(=O)(=O)c2c(C)nn(C)c2C)c1C,inactive
18,O=C(COC(=O)c1ccc(O)cc1)Nc1nccs1,inactive
19,COc1ccc(C)cc1Nc1nc(C)nc2c1oc1ccccc12,17.8 µM (active)
20,CCOC(=O)Cc1csc(NC(=O)CSc2nc(C)cc(=O)[nH]2)n1,20 µM (active)
21,COc1ccc(-c2cc(C(=O)N3CCN(Cc4ccc5c(c4)OCO5)CC3)on2)cc1OC,20 µM (active)
22,CCOc1ccc(S(=O)(=O)NCCCn2ccnc2)cc1NC(C)=O,inactive
23,O=C(NCC(c1cccnc1)N1CCc2ccccc21)c1cccc(C(F)(F)F)c1 (configuration not stated),inactive
24,COc1ccc(C(=O)N(Cc2ccccc2)Cc2ccc(OC)c(COc3ccc(NC(C)=O)cc3)c2)c(O)c1,inactive
25,COC(=O)c1cccc(NC(=O)c2cccc(N3C(=O)CCC3=O)c2)c1,inactive

row,SMILES,Potency
1,CCc1ccc(C2CC(=O)c3c([nH]c(C(=O)OCc4ccc(C)cc4)c3C)C2)cc1 (configuration not stated),inactive
2,CCOc1ccc2oc(=O)cc(CN3CCN(C(=O)c4ccc(F)cc4)CC3)c2c1,inactive
3,O=C1CC(c2ccc(F)cc2F)c2cc3c(cc2N1)OCO3 (configuration not stated),inactive
4,COc1ccc(N2CCN(S(=O)(=O)CCNC(=O)C(c3ccccc3)c3ccccc3)CC2)cc1,inactive
5,Cc1ccccc1NC(=O)Cn1c(=O)n(CCCCC(=O)NCc2ccccc2Cl)c(=O)c2ccccc21,inactive
6,CCOC(=O)c1cnc(SCC(=O)Nc2ccccc2C(=O)OC)nc1N,inactive
7,COc1ccc(CNC(=O)C2=Cc3cccc(OC)c3OC2)cc1OC,inactive
8,COc1ccc(N2CCN(C(=O)CSc3nnc4ncccn34)CC2)cc1,inactive
9,CCOc1ccc(N(CC)S(=O)(=O)N2CCCC(C(=O)NCc3ccc(SC)cc3)C2)cc1 (configuration not stated),inactive
10,Oc1ccccc1CN1CCN(C(c2ccccc2)c2ccccc2)CC1,56.2 µM (active)
11,N#C/C(=C/c1cccc([N+](=O)[O-])c1)c1nnc2n1CCCCC2,inactive
12,Cc1ccc(C)c(OCC(=O)Nc2sc3c(c2C#N)CCCC3)c1C,inactive
13,CN1C(=O)/C(=C/c2ccco2)SC1=Nc1cccc(C(=O)O)c1,79.4 µM (active)
14,CCCOc1ccc(C2c3c(-c4ccccc4O)n[nH]c3C(=O)N2Cc2cccnc2)cc1 (configuration not stated),inactive
15,COc1ccccc1Cn1c(CO)nc2ccccc21,inactive
16,COc1ccccc1-n1c(-c2ccc(C)cc2)cn2c3c(=O)n(C)c(=O)n(C)c3nc12,inactive
17,O=C(Nc1ccc(S(=O)(=O)Nc2ncccn2)cc1)C12CC3CC(CC(C3)C1)C2,inactive
18,COC(=O)C1=C(C)N(C(C)c2ccccc2)C(=O)/C1=C\c1ccco1 (configuration not stated),25.1 µM (active)
19,CCCCN1C(=O)/C(=C/C=C2/C=Cc3ccccc3N2CC)SC1=S,inactive
20,CC1(C)N=C(SCc2ccccc2Cl)c2ccccc2N1,inactive
21,Cn1c(SCC(=O)C(C)(C)C)nnc1-c1ccccn1,inactive
22,O=[N+]([O-])c1ccc(COc2ccccc2CN2CCOCC2)cc1,inactive
